What all share (assay): DAPPL (digital affinity profiling via proximity ligation, sequencing); 10 mM Tris-HCl pH 7.5, 50 mM NaCl, 1 mM DTT, 4% glycerol, room temperature, 30 min; GST-TFs on glutathione beads, 16-mer random dsDNA library, 0.1% formaldehyde crosslink after washing; high values mean tight binding
One test deals with T1, FEV (Homo sapiens, UniProt Q99581 1-238).
T1 sequence: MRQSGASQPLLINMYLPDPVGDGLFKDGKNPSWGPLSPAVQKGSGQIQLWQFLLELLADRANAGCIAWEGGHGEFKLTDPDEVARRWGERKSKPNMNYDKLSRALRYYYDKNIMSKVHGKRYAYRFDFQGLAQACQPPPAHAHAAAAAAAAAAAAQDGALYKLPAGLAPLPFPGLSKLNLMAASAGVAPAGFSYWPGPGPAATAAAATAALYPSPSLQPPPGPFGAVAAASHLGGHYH
The settings on record: protein: recombinant; tags: N-terminal GST; dsDNA, one strand shown. The gist of the method:
(§1)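 Human transcription factors were made in yeast as GST fusions, captured on glutathione beads and barcoded with DNA. With a tag-only sample included, the pool was incubated with 200 nmole of a random double-stranded 16-mer DNA library in Tris/NaCl/DTT/glycerol buffer at room temperature for 30 min, then crosslinked with 0.1% formaldehyde after washing, ligated by proximity, amplified and sequenced. For binding signal, each hexamer's read frequency for a factor is divided by its frequency for the tag-only sample.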

A further test concerns the target ETV5 (Homo sapiens, UniProt P41161 1-510). Particulars: protein: recombinant; tags: N-terminal GST; dsDNA, one strand shown. The method in brief:
as §1

The next test has as its target HSF1 (Homo sapiens, UniProt Q00613 1-529). Particulars: protein: recombinant; tags: N-terminal GST; chain copies: 3; dsDNA, one strand shown. The method in brief: as §1
For the next test, the target named is T2, SPIC (Homo sapiens, UniProt Q8N5J4 1-248).
T2 sequence: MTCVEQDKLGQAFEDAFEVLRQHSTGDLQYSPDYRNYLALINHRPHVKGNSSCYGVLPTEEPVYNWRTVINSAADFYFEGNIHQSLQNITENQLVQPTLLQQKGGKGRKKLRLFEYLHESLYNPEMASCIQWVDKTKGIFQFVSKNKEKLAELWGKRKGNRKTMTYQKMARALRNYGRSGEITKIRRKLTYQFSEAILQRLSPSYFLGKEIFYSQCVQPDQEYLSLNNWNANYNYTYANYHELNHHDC
The settings on record: protein: recombinant; tags: N-terminal GST; dsDNA, one strand shown. The gist of the method: as §1

In a further test the target is ELF4 (Homo sapiens, UniProt Q99607 1-663). The settings on record: protein: recombinant; tags: N-terminal GST; dsDNA, one strand shown. The gist of the method: as §1
A further test has as its target T3, ELK4 (Homo sapiens, UniProt P28324-2 1-405).
T3 sequence: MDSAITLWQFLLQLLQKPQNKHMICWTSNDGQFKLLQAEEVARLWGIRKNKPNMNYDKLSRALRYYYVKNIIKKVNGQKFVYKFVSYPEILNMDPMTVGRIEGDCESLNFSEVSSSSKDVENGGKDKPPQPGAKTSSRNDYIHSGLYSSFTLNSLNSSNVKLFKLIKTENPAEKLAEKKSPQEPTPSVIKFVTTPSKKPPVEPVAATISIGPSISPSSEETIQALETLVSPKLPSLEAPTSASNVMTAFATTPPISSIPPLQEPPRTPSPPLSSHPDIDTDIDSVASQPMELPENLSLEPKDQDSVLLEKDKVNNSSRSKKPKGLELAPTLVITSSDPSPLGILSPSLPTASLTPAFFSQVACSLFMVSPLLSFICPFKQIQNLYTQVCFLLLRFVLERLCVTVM
The settings on record: protein: recombinant; tags: N-terminal GST; dsDNA, one strand shown. The method in brief: as §1

Another test has as its target T4, ETV2 (Homo sapiens, UniProt O00321 1-342).
T4 sequence: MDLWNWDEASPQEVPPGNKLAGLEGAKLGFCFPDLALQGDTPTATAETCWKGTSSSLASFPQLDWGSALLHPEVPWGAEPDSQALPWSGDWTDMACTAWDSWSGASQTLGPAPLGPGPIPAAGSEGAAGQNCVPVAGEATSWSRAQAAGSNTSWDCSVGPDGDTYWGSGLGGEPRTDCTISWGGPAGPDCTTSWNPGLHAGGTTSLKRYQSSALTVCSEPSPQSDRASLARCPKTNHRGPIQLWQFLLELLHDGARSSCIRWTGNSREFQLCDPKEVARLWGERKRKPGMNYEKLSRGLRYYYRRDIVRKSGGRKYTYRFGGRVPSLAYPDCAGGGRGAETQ
The settings on record: protein: recombinant; tags: N-terminal GST; dsDNA, one strand shown. The method in brief: as §1

The next test concerns the target T5, ELF3 (Homo sapiens, UniProt P78545 1-371).
T5 sequence: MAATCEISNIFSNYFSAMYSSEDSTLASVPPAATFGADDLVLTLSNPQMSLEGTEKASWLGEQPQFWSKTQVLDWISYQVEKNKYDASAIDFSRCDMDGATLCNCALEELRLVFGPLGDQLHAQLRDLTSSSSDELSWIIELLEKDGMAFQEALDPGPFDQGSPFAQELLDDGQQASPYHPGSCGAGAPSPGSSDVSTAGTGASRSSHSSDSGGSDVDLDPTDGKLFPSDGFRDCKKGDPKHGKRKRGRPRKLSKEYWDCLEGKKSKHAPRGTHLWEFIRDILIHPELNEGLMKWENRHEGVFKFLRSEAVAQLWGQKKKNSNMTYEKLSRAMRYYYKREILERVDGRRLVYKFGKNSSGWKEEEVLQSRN
Particulars: protein: recombinant; tags: N-terminal GST; dsDNA, one strand shown. The method in brief: as §1

Another test has as its target CRX (Homo sapiens, UniProt O43186 1-299). Particulars: protein: recombinant; tags: N-terminal GST; dsDNA, one strand shown. The gist of the method: as §1
The next test deals with ETV1 (Homo sapiens, UniProt P50549 1-477). Particulars: protein: recombinant; tags: N-terminal GST; dsDNA, one strand shown. The gist of the method: as §1
A further test addresses T6, ERF (Homo sapiens, UniProt P50548 1-548).
T6 sequence: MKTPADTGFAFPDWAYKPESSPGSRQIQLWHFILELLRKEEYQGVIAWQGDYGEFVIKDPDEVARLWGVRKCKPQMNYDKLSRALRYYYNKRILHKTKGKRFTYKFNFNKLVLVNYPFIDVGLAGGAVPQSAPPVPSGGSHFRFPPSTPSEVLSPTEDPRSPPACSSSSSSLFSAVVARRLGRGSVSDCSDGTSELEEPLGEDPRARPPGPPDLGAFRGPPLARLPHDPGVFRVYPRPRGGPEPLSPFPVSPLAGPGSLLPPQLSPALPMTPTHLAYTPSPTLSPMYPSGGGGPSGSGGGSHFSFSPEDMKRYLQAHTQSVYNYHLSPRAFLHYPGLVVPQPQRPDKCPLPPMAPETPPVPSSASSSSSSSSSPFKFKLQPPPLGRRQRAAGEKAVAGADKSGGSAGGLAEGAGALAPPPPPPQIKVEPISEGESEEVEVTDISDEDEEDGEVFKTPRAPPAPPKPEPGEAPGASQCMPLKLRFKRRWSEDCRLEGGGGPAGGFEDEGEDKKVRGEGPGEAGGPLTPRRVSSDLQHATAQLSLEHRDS
Particulars: protein: recombinant; tags: N-terminal GST; dsDNA, one strand shown. The method in brief: as §1

A further test has as its target T7, ETV3L (Homo sapiens, UniProt Q6ZN32 1-361).
T7 sequence: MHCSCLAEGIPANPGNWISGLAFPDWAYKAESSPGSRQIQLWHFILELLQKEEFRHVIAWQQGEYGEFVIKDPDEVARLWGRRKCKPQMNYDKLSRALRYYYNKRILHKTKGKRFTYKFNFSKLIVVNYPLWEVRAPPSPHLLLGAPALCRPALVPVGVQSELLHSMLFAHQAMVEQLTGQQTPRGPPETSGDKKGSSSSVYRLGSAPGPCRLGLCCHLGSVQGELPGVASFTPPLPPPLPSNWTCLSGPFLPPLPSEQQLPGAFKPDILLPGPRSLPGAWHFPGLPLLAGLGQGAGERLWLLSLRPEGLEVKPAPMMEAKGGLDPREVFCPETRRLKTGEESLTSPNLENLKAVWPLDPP
The settings on record: protein: recombinant; tags: N-terminal GST; dsDNA, one strand shown. The method in brief:
as §1

The target of a further test is T8, ETS2 (Homo sapiens, UniProt P15036 1-469).
T8 sequence: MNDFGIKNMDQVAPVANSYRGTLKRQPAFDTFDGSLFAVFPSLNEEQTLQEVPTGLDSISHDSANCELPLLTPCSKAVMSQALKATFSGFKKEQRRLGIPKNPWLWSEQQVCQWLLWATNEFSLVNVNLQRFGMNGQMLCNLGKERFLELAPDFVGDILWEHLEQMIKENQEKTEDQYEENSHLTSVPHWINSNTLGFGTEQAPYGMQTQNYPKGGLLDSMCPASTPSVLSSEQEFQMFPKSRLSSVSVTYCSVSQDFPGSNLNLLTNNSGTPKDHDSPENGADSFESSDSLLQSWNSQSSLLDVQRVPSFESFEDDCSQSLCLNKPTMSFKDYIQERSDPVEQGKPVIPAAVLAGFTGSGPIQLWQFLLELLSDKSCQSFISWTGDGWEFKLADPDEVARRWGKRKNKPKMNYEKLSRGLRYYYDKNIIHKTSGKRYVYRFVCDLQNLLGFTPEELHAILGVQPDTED
The settings on record: protein: recombinant; tags: N-terminal GST; dsDNA, one strand shown. The gist of the method: as §1

A further test addresses T9, SPDEF (Homo sapiens, UniProt O95238 1-335).
T9 sequence: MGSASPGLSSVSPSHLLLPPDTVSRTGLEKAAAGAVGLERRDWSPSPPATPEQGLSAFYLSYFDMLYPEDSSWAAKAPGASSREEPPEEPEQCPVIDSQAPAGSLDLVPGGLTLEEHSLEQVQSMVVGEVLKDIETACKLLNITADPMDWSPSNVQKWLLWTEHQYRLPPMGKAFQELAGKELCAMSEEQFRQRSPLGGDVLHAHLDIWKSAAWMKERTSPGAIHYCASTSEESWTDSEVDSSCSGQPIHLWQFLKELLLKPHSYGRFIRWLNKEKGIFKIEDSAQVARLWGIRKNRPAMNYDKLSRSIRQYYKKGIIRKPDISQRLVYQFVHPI
Particulars: protein: recombinant; tags: N-terminal GST; dsDNA, one strand shown. The method in brief: as §1

The target in the next test is T10, ETV7 (Homo sapiens, UniProt Q9Y603 1-341).
T10 sequence: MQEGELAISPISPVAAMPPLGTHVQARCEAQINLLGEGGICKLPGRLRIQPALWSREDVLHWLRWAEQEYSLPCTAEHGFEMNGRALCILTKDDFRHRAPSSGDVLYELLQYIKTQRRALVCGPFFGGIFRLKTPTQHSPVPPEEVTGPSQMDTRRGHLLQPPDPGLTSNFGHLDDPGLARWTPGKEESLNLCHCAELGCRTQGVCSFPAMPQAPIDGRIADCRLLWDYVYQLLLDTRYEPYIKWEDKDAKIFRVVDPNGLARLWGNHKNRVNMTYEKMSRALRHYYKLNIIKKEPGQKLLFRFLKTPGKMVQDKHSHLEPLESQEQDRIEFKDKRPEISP
The settings on record: protein: recombinant; tags: N-terminal GST; dsDNA, one strand shown. The gist of the method: as §1

Another test deals with T11, ELF5 (Homo sapiens, UniProt Q9UKW6-2 1-255).
T11 sequence: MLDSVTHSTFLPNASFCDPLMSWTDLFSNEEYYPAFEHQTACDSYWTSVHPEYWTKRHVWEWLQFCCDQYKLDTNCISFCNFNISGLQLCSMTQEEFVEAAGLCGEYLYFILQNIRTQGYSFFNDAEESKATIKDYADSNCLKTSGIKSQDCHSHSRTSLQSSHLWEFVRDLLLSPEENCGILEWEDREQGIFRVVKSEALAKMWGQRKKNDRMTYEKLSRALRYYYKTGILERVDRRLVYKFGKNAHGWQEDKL
Particulars: protein: recombinant; tags: N-terminal GST; dsDNA, one strand shown. The method in brief:
as §1

For the next test, the target named is T12, ETV3 (Homo sapiens, UniProt P41162-2 1-143).
T12 sequence: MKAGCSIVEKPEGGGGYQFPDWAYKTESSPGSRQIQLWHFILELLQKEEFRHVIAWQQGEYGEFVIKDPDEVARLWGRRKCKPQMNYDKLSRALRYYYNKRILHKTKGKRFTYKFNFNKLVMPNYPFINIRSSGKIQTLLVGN
Particulars: protein: recombinant; tags: N-terminal GST; dsDNA, one strand shown. The gist of the method: as §1

The target in a further test is ETV6 (Homo sapiens, UniProt P41212 1-452). The settings on record: protein: recombinant; tags: N-terminal GST; dsDNA, one strand shown. The method in brief:
as §1

Chain of ELF4 (Q99607 whole entry): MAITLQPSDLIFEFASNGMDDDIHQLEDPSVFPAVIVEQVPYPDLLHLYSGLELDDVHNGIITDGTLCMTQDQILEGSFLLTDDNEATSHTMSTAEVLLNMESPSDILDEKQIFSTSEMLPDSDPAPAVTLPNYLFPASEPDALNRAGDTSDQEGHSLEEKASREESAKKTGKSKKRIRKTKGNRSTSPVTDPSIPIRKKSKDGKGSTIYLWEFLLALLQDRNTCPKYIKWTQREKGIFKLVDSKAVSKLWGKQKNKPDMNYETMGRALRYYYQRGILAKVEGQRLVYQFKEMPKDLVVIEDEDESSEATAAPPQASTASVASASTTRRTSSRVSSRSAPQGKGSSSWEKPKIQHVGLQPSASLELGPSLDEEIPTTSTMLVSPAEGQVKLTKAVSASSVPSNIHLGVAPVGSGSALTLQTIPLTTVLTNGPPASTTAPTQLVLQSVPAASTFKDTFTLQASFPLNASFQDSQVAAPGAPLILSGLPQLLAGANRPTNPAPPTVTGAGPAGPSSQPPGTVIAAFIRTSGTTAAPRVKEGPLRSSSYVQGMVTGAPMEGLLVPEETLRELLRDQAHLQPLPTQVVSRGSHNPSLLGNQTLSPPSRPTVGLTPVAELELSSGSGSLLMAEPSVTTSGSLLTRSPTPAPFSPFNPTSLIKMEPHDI
Chain of ETV1 (P50549 whole entry): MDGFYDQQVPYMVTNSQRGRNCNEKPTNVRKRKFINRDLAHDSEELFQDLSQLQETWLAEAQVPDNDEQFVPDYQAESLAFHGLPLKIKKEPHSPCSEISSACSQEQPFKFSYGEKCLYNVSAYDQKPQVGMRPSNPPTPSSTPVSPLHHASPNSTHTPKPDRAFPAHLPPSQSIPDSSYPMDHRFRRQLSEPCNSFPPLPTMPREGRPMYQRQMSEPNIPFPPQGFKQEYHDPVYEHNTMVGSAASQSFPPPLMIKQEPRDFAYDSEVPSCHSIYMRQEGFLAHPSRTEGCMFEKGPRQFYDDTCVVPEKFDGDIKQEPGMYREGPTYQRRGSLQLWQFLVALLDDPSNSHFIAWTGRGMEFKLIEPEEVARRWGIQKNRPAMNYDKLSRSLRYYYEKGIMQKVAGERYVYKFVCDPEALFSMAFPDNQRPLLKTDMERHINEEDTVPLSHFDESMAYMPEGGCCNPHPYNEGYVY
Chain of CRX (O43186 whole entry): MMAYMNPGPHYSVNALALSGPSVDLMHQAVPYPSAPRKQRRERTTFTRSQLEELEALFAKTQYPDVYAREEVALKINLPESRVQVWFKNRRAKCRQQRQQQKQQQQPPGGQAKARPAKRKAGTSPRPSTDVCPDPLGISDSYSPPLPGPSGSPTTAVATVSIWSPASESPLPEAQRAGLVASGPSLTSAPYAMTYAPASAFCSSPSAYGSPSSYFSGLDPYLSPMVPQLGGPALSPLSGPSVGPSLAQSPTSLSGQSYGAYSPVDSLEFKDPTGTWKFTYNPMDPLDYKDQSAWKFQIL
Chain of HSF1 (Q00613 whole entry): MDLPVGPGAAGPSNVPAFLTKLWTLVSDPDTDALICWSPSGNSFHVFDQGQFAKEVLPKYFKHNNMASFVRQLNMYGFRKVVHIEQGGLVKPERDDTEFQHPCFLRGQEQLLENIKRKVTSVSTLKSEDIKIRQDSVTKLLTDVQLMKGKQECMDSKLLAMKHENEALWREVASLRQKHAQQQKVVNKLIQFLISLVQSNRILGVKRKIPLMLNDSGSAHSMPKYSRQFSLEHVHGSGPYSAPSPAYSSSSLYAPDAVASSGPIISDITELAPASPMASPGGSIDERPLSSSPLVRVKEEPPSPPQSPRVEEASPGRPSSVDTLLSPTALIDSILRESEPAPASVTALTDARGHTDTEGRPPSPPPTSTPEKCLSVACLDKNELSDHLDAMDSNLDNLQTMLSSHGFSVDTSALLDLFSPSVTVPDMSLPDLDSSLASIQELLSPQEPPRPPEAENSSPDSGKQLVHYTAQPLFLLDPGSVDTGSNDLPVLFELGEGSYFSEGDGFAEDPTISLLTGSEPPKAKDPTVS
Chain of ETV6 (P41212 whole entry): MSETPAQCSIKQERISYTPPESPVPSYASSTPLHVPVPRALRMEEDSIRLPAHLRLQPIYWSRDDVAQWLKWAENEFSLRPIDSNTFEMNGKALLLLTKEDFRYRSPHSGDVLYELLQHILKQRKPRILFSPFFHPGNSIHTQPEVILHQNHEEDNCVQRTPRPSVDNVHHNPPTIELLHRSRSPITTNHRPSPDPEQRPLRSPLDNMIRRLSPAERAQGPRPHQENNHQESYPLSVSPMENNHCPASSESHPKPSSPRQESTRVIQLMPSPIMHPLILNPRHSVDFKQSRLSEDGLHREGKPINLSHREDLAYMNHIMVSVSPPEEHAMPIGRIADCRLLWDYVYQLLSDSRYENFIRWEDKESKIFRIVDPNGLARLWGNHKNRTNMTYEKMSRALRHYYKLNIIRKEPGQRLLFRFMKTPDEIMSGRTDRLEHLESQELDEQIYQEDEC
Chain of ETV5 (P41161 whole entry): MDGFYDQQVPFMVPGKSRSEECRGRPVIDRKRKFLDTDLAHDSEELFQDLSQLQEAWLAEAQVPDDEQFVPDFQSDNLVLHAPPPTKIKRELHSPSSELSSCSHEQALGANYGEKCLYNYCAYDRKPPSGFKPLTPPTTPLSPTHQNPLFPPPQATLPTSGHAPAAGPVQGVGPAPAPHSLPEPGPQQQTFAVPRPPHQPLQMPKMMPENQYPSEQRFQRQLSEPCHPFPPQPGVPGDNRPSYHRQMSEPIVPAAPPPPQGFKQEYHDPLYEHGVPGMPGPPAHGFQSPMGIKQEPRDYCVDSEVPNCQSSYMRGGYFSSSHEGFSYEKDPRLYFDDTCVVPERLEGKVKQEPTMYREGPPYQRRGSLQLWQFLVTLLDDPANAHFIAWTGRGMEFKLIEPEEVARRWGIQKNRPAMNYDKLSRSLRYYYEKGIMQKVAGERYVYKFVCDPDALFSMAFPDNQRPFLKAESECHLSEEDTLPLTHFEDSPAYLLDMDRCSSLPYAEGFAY

As to ACCCAT, the binding signal with FEV was 1.17 fold enrichment (6-mer frequency, TF over GST control); with ETV5 it was 1.25 fold enrichment (6-mer frequency, TF over GST control); with HSF1, 1.05 fold enrichment (6-mer frequency, TF over GST control); with SPIC, 1.15 fold enrichment (6-mer frequency, TF over GST control); with ELF4 it was 1.25 fold enrichment (6-mer frequency, TF over GST control); with ELK4, 1.17 fold enrichment (6-mer frequency, TF over GST control). Moreover, the binding signal with ETV2 is 1.18 fold enrichment (6-mer frequency, TF over GST control); with ELF3, 1.23 fold enrichment (6-mer frequency, TF over GST control); with CRX, 1.06 fold enrichment (6-mer frequency, TF over GST control); in the test with ETV1 it was 1.19 fold enrichment (6-mer frequency, TF over GST control); with ERF it was 1.31 fold enrichment (6-mer frequency, TF over GST control); with ETV3L it was 1.34 fold enrichment (6-mer frequency, TF over GST control). Also, the binding signal in the test with ETS2 was 1.37 fold enrichment (6-mer frequency, TF over GST control); with SPDEF, 1.21 fold enrichment (6-mer frequency, TF over GST control); with ETV7, 1.37 fold enrichment (6-mer frequency, TF over GST control); in the test with ELF5, 1.24 fold enrichment (6-mer frequency, TF over GST control); with ETV3 it was 1.25 fold enrichment (6-mer frequency, TF over GST control); with ETV6, 1.24 fold enrichment (6-mer frequency, TF over GST control).

The record behind these values is PMC7862700, “An all-to-all approach to the identification of sequence-specific readers for epigenetic DNA modifications on cytosine”.
